The list is not random: actives were taken first. Their share in the collection is about 10%.
GLS inhibitor: inhibitors of human glutaminase (GLS). AID 624170. Potency, µM (doses to about 45.5 µM), for the others: top-dose activity change, negative = inhibition, most hits filed as inhibitors. hit rate 0.21% among 410,000. GLS enzymatic activity, qHTS titration; further: on the % scale 0 is the no-effect control and ±100 the full control effect
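Read-out is an Amplex red fluorescence increase coupled through glutamate oxidase and HRP, measured before and after 30 min room-temperature incubation. hKGA is in 45 mM KH2PO4 (pH 8.2) with 0.02% Tween-20; glutamine added as 1mM solution.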
G9a inh: inhibitors of human histone lysine methyltransferase G9a; G9a H3K9 monomethylation, AlphaScreen, 2 h; Q96KQ7; hit rate 8.8% among 350,000; AID 504332; Potency, µM (highest dose often 102 µM), for inactives: at the highest dose activity, negative = inhibition, actives largely listed as inhibitors; further: on the % scale 0 is the no-effect control and ±100 the full control effect; nearly all actives have a fitted effect of over 75% in size
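AlphaScreen read-out: biotin-H3K9 peptide (500 nM) methylation by 20 nM enzyme with 20 uM SAM, 2 h at room temperature after 15 min compound preincubation; anti-monomethyl H3K9 antibody plus donor/acceptor beads, 10 min dark.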
HP1b binding inh: blocks HP1-beta chromodomain binding to methylated histone tails; Potency, µM (series often up to 114 µM), for inactives: at the top dose activity change, negative = inhibition, usual class: inhibitors; AlphaScreen HP1-beta / biotin-H3K9me3 peptide binding; hit rate 0.56% among 390,000; AID 540317; P83916; further: nearly all actives have a fitted effect of over 70% in size
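Compound inhibition of the preformed complex between 50 nM HP1-beta and 50 nM biotinylated H3K9me3 peptide was read by AlphaScreen. Buffer was PBS pH 7.4 with 0.01% Tween-20. Incubations ran 30 min at room temperature, with 10 ug/mL donor/acceptor beads.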
JMJD2A Tudor inh: JMJD2A Tudor domain (human) inhibition. O75164. AlphaScreen JMJD2A-Tudor / H3K4me3 peptide binding. Potency, µM (titrated, usually from 114 µM), for inactives: at the highest dose activity change, negative = inhibition, hits mostly inhibitors. hit rate 4.4% among 390,000. AID 504339; further: on the % scale 0 is the no-effect control and ±100 the full control effect; nearly all actives have a fitted effect of over 50% in size
BAZ2B inh: inhibitors of human BAZ2B bromodomain | Potency, µM (top dose mostly 114 µM), for the others: at the top dose activity change, negative = inhibition, hits mostly inhibitors | AID 504333 | AlphaScreen BAZ2B-H3K14Ac peptide displacement | hit rate 4.4% among 360,000; further: on the % scale 0 is the no-effect control and ±100 the full control effect; nearly all actives have a fitted effect of over 60% in size
Target sequence (Q9UIF8 whole entry, looked up): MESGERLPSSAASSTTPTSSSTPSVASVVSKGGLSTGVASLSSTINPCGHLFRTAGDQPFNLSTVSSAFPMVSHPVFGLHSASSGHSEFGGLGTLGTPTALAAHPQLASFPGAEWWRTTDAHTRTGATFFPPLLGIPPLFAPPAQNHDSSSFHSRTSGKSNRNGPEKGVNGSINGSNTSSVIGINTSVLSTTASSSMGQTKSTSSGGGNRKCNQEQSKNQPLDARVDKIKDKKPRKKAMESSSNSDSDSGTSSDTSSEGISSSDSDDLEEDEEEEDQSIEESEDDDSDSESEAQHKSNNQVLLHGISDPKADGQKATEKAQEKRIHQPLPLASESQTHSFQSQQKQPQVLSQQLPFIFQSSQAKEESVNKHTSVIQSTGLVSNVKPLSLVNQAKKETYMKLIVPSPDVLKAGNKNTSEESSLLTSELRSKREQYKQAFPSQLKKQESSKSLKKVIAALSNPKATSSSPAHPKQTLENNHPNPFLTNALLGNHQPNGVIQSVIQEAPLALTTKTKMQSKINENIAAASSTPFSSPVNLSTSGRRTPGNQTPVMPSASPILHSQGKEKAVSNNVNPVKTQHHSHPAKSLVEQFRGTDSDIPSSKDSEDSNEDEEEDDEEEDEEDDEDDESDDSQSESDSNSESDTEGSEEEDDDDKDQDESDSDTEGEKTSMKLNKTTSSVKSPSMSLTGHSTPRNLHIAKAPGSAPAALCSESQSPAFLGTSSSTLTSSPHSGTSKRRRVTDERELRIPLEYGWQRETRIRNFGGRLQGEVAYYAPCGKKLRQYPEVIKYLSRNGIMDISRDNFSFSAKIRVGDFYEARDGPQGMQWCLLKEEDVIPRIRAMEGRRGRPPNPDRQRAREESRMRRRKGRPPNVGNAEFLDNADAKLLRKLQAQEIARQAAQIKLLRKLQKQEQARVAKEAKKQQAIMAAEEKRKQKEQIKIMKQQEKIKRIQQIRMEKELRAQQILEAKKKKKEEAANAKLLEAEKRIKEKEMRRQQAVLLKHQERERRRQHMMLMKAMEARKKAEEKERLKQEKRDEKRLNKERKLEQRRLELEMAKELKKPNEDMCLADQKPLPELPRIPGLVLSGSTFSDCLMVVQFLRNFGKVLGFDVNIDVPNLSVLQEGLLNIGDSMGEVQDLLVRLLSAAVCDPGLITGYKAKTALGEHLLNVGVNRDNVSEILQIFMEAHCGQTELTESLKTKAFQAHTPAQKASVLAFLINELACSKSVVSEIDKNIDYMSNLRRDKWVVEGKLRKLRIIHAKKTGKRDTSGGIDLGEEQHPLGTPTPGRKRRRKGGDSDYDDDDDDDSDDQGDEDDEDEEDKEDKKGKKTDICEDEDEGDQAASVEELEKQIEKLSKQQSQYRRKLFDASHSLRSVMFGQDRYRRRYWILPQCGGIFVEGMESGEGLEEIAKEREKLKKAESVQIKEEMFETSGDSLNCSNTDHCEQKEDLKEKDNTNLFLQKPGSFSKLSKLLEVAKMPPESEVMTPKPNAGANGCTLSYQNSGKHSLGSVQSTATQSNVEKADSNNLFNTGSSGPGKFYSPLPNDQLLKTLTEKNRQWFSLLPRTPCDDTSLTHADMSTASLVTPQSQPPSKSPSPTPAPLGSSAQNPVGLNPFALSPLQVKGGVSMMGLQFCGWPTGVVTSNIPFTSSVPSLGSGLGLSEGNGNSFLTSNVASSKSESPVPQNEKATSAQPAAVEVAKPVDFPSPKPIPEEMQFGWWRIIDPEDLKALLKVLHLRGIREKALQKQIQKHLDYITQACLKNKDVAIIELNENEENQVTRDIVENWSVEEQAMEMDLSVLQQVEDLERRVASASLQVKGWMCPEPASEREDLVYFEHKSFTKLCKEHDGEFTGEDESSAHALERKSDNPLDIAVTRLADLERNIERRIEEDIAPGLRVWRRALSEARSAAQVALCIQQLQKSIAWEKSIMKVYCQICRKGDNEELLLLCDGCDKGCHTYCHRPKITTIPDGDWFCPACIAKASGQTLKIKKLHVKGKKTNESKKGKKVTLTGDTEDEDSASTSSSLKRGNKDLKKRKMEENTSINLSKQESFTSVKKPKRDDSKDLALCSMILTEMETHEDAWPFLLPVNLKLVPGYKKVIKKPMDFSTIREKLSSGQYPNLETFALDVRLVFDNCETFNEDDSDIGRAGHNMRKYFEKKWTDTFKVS
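AlphaScreen displacement: compounds (up to 110uM) incubated 30 min at room temperature with a preformed 50 nM BAZ2B/50 nM biotinylated H3K14Ac peptide complex in PBS pH 7.4 with Tween-20. Donor and acceptor beads at 10 ug/mL final added, 20 min light-protected before reading.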
* hit, by the source's call; ! = a repeat was not active; [ ] = another dose, or the depositor's remark. The call rests on the fitted dose curve; in most records, active means well fitted curve in the direction sought with a large enough effect; inconclusive means small, poorly fitted or top-dose-only effect, or another doubt; inactive means no such curve, though single readings can be large; an effect the other way counts as inactive or inconclusive. Potency means the concentration at half of the fitted maximal effect.

How did CCSc1nc2cc(S(=O)(=O)N3CCOCC3)ccc2o1 do in these assays?
GLS inhibitor: -20%; HP1b binding inh: inconclusive; JMJD2A Tudor inh: 28µM*

How did N#Cc1ccc(N=c2ssnc2Cl)cc1 do in these assays?
GLS inhibitor: inconclusive; G9a inh: inconclusive; HP1b binding inh: 7.1µM*; JMJD2A Tudor inh: 22µM*; BAZ2B inh: 35µM*

Results for CCN(CC)c1ccc(CN(C(=O)c2ccco2)C2CCS(=O)(=O)C2)cc1 (stereo unspecified) ?
GLS inhibitor: 39%; G9a inh: 45µM*; HP1b binding inh: 4%; JMJD2A Tudor inh: -35%; BAZ2B inh: -36%

What do the screens show for `COc1ccc(Nc2cc(C(=O)NCCCN3CCOCC3)c3ccccc3n2)c(OC)c1`?
GLS inhibitor: 25%; G9a inh: 17%[12.7 µM]; HP1b binding inh: 27%; JMJD2A Tudor inh: inconclusive; BAZ2B inh: -29%

How did COc1ccccc1N=Nc1nc(-c2ccccc2)c(-c2ccccc2)[nH]1 do in these assays?
GLS inhibitor: -12%; G9a inh: inconclusive; HP1b binding inh: -71%; JMJD2A Tudor inh: 7.1µM*; BAZ2B inh: 10µM*

Results for CCc1nnc(NS(=O)(=O)c2ccc(NC(=S)NC(=O)c3ccc(Br)cc3)cc2)s1 ?
GLS inhibitor: 23%; G9a inh: -20%[59 µM]; HP1b binding inh: -21%; JMJD2A Tudor inh: inconclusive; BAZ2B inh: inconclusive

What do the screens show for `CCCCN(C(=O)c1cc(=O)[nH]c2ccccc12)c1c(N)n(CCC)c(=O)[nH]c1=O`?
GLS inhibitor: -4%; G9a inh: -22%; HP1b binding inh: 36%; JMJD2A Tudor inh: 16%; BAZ2B inh: -2%

What do the screens show for `O=c1c(O)c(-c2cccs2)oc2ccccc12`?
GLS inhibitor: 18%; G9a inh: 18µM*; HP1b binding inh: 27%; JMJD2A Tudor inh: -7%; BAZ2B inh: 9%

Results for O=C(C1Cc2ccccc2CN1C(=O)c1ccccc1)N1CCN(c2ccccc2)CC1 (stereo unspecified) ?
GLS inhibitor: -11%; HP1b binding inh: -29%; JMJD2A Tudor inh: inconclusive; BAZ2B inh: 71µM*

What do the screens show for `Cc1ccc(-n2c(Cc3ccccc3)n[nH]c2=S)c(C)c1`?
GLS inhibitor: -4%; G9a inh: inconclusive; HP1b binding inh: 3%; JMJD2A Tudor inh: 18µM*; BAZ2B inh: -29%

What do the screens show for `CC(=O)NC(c1ccco1)c1cc(Cl)c2ccccc2c1O` (stereo unspecified)?
GLS inhibitor: 19%; G9a inh: -49%[12.7 µM]; HP1b binding inh: 14%; JMJD2A Tudor inh: -30%; BAZ2B inh: -11%

Results for OCCNCCOc1ccccc1F ?
GLS inhibitor: 6%; G9a inh: -1%[59 µM]; HP1b binding inh: 33%; JMJD2A Tudor inh: -7%; BAZ2B inh: 0%

What do the screens show for `CCOc1ccc(C(=O)NCc2ccc3c(c2)CCN3C(=O)c2ccc(C)cc2)cc1OCC`?
GLS inhibitor: -12%; G9a inh: 3%[59 µM]; HP1b binding inh: 7%; JMJD2A Tudor inh: -19%; BAZ2B inh: -10%

Results for CCOC(=O)Cc1csc(SCn2nnc3ccccc3c2=O)n1 ?
GLS inhibitor: -5%; G9a inh: 45µM*; HP1b binding inh: 53%; JMJD2A Tudor inh: 1%; BAZ2B inh: 29%

How did N#Cc1ccc(CN2CCCC3(CCN(C(=O)c4cnccn4)CC3)C2)cc1 do in these assays?
G9a inh: -1%[12.7 µM]

Results for Cc1ccc(NC(=O)Cn2c(C)cc(C)c(C#N)c2=O)cc1 ?
GLS inhibitor: 0%; G9a inh: 1%[12.7 µM]; HP1b binding inh: 28%; JMJD2A Tudor inh: 10%; BAZ2B inh: -1%

High-throughput results (PubChem)
